# From PubChem BioAssay
# The source made the active and inactive calls.
# Legend:
# [1] = optical density shifts of acrAB sulA E. coli – strain DRC41, OD650, 48 h, E. coli filamentation inducer project, primary screen (AID 1152); details: higher = more signal, called active from +8 up or from −8 down;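 also: E. coli MC1000 strain DRC41 lacking acrAB efflux pump and sulA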
# [2] = probe aLefty1 binding on compound microarray – biochemical, small-molecule microarray, 635/667 nm fluorescence, primary screen (AID 1153); details: higher = more signal;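 also: score merges spot fluorescence with signal-to-noise ratio from the scanned slide images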
# [3] = plasmodial surface anion channel blockers, osmotic lysis – cell-based, P. falciparum Indochina, OD700, 1 h, primary screen (AID 1154); details: P. falciparum Indochina infected RBC osmotic lysis, higher = more signal, called active from +8 up or from −8 down
# [4] = plasmodial surface anion channel blockers, osmotic lysis – cell-based, P. falciparum Indochina, OD700, 2 h, primary screen (AID 1155);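 also: lysis reports solute entry through the parasite surface anion channel PSAC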; details: P. falciparum Indochina infected erythrocytes, higher = more signal, called active from +8 up or from −8 down
# [5] = changes in parasitized red cell lysis, either direction – P. falciparum Indochina, OD700, 3 h, PSAC antagonist project, primary screen (AID 1156); details: P. falciparum-infected erythrocytes, osmotic lysis, higher = more signal, called active from +8 up or from −8 down
# [6] = plasmodial surface anion channel blockers, osmotic lysis – cell-based, P. falciparum Indochina, OD700, 18 h, primary screen (AID 1157); details: P. falciparum Indochina infected erythrocytes, osmotic lysis OD700, 18 h; higher = more signal, called active from +8 up or from −8 down
# [7] = S6 kinase pathway phospho-S6 level changes – cell-based, A549, cytoblot, luminescence, serum-stimulated, primary screen (AID 1158); details: 5 h, higher = more signal;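 also: serum-stimulated A549 lung adenocarcinoma cells; signal is phosphorylated S6 detected by cytoblot immunostaining with HRP secondary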
# [8] = biological target: NADPH oxidase 2 (Homo sapiens) (UniProt P04839); experiment: compounds shifting NOX2 Amplex Red fluorescence – cell-based, HEK293-NOX2, PMA-stimulated, NOX inhibitor project, primary screen (AID 1159); details: 45 min, higher = more signal, called active from +8 up or from −8 down; also: test concentration not given here
# [9] = biological target: NADPH oxidase 4 (Homo sapiens) (UniProt Q9NPH5); experiment: compounds shifting NOX4 Amplex Red fluorescence – cell-based, HEK293-NOX4, tetracycline-induced, NOX inhibitor project, primary screen (AID 1160); details: HEK293-NOX4, Amplex Red H2O2 fluorescence, 45 min; higher = more signal, called active from +8 up or from −8 down
# [10] = biological target: NADPH oxidase 5 (Homo sapiens) (UniProt Q96PH1); experiment: compounds shifting NOX5 Amplex Red fluorescence – cell-based, HEK293-NOX5, NOX inhibitor project, primary screen (AID 1161); details: HEK293-NOX5, ionomycin, 45 min, higher = more signal
# [11] = compound effects on lung adenocarcinoma cell viability – A549, calcein-AM fluorescence, 48 h, basal, profiling panel (AID 1162); details: higher = more signal; also: test concentration not given here
# [12] = compound effects on differentiated 3T3-L1 adipocyte viability – cell-based, 3T3-L1 adipocytes, calcein-AM fluorescence, 48 h, basal, profiling panel (AID 1163); details: 3T3-L1 adipocytes viability, higher = more signal; also: test concentration not given here
# [13] = compound effects on hepatocellular carcinoma cell viability – HepG2, calcein-AM fluorescence, 48 h, basal, profiling panel (AID 1164); details: higher = more signal; also: test concentration not given here
# [14] = compound effects on multiple myeloma cell viability – MM1S, calcein-AM fluorescence, 48 h, basal, profiling panel (AID 1165); details: higher = more signal;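 also: viability of MM1S multiple myeloma cells under basal unstimulated conditions; test concentration not given here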
# [15] = calcein-AM signal in unstimulated myeloma cells – cell-based, calcein-AM fluorescence, 48 h, PK04 Diversity Set, profiling panel (AID 1166); details: RPMI8226 myeloma viability, higher = more signal;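 also: cells grown under basal conditions without added stimulus; test concentration not given here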
# [16] = JC-1 mitochondrial signal, unstimulated HepG2 cells – cell-based, JC-1 fluorescence, 24 h, 100 nL compound, profiling panel (AID 1167); details: HepG2 mitochondrial potential, higher = more signal; also: test concentration not given here
# [17] = JC-1 mitochondrial signal, unstimulated adipocytes – cell-based, JC-1 fluorescence, 3T3-L1 adipocytes, 24 h, 100 nL compound, profiling panel (AID 1168); details: JC-1 mitochondrial fluorescence, higher = more signal, called active from +8 up or from −8 down; also: test concentration not given here
# [18] = JC-1 mitochondrial signal, unstimulated myeloma cells – cell-based, JC-1 fluorescence, RPMI8226, 24 h, 100 nL compound, profiling panel (AID 1169); details: JC-1 mitochondrial potential fluorescence, higher = more signal; also: test concentration not given here
# [19] = JC-1 mitochondrial signal, unstimulated MM1S myeloma – cell-based, JC-1 fluorescence, 24 h, 100 nL compound, profiling panel (AID 1170); details: MM1S mitochondrial potential, higher = more signal; also: test concentration not given here
# [20] = resazurin metabolic signal in A549 cells – cell-based, resazurin fluorescence, 24 h, PK04 Diversity Set, profiling panel (AID 1171); details: A549 viability, higher = more signal, called active from +8 up or from −8 down; also: test concentration not given here
# Sequence of NADPH oxidase 2 (Homo sapiens) (P04839 whole entry, looked up): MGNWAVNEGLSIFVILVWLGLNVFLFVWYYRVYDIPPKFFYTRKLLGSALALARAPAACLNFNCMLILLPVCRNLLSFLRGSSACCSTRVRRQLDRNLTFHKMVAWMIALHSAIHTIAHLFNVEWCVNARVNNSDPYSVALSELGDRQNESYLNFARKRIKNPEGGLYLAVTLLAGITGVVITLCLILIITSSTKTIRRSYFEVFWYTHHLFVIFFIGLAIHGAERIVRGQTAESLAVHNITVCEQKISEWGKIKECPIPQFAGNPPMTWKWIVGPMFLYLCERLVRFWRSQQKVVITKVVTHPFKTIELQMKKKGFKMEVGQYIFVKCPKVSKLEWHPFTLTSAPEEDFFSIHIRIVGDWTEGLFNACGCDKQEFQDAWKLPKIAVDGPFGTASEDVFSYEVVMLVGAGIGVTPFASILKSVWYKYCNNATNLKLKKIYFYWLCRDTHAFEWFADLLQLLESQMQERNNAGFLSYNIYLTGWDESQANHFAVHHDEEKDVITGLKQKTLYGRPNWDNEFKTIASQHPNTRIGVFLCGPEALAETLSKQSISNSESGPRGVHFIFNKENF
# Sequence of NADPH oxidase 4 (Homo sapiens) (Q9NPH5 whole entry, looked up): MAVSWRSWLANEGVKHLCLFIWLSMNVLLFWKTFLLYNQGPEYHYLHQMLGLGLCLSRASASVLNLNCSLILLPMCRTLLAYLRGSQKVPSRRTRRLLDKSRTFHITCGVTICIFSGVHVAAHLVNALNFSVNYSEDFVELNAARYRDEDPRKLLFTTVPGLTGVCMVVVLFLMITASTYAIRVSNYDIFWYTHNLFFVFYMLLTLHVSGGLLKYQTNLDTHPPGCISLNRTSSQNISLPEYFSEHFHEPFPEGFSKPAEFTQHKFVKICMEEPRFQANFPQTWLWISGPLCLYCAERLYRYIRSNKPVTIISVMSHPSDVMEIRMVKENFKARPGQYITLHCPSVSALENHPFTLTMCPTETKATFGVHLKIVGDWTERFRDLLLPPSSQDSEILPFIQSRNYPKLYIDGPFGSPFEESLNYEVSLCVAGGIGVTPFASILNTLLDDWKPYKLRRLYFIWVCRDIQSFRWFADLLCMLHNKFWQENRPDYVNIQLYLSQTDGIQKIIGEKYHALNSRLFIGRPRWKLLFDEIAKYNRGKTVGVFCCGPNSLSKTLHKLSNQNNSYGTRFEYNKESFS
# Sequence of NADPH oxidase 5 (Homo sapiens) (Q96PH1 whole entry, looked up): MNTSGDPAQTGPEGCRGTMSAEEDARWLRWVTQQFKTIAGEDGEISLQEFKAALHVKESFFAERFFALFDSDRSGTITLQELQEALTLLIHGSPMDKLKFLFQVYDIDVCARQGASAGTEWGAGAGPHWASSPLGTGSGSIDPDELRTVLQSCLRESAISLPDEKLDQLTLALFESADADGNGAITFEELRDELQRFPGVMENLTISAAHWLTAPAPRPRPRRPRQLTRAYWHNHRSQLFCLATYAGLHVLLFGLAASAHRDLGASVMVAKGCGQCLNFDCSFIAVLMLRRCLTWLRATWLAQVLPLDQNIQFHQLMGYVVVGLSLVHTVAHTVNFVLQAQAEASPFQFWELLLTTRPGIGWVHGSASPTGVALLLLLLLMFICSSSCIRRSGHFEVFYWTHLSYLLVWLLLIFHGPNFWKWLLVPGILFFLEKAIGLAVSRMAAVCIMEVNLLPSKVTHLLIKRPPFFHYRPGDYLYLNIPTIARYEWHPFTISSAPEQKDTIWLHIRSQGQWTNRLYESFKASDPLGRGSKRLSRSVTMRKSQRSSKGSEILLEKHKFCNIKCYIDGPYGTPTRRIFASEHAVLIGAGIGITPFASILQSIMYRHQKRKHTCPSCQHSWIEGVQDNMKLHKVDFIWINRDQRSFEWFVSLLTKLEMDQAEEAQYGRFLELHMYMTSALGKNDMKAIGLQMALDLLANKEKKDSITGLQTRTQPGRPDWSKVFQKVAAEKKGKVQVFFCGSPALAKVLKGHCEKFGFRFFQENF
SMILES,z-score [1],composite z-score [2],z-score [3],z-score [4],z-score [5],z-score [6],z-score [7],z-score [8],z-score [9],z-score [10],z-score [11],z-score [12],z-score [13],z-score [14],z-score [15],z-score [16],z-score [17],z-score [18],z-score [19],z-score [20]
CC(C)N1CC=CC23O[C@@H]4C=CCOC(=O)[C@@H]4[C@H]2C(=O)N(C(C)CO)[C@@H]3C1=O (stereo not given in full),-0.32 (inactive),0.233,0.287 (inactive),0.0397 (inactive),0.112 (inactive),0.111 (inactive),0.74,0.67 (inactive),0.266 (inactive),0.393,-0.327,-0.153,-0.719,1.15,-0.186,-0.664,-0.668 (inactive),-0.166,0.462,0.226 (inactive)
[N-]=[N+]=Nc1ccccc1[C@@H]1OC(c2ccc(OCCCO)cc2)=N[C@]1(CCS(=O)(=O)c1ccccc1)C(=O)NCCN1CCOCC1,0.0992 (inactive),0.417,27.4 (active),20.8 (active),1.9 (inactive),0.667 (inactive),1.12,-3.49 (inactive),-0.729 (inactive),-1.84,0.652,1.37,-0.229,0.351,-1.58,0.0652,-0.783 (inactive),-0.465,-1.2,0.465 (inactive)
Cc1c(NC(=O)/C(C#N)=C/C=C/c2ccccc2[N+](=O)[O-])c(=O)n(-c2ccccc2)n1C,0.56 (inactive),-0.184,2.91 (inactive),0.548 (inactive),0.681 (inactive),0.0839 (inactive),-0.243,-0.235 (inactive),0.0287 (inactive),0.657,-1.22,-0.355,-1.71,-3.09,-2.1,-1.76,-0.0694 (inactive),-0.588,-0.994,-1.43 (inactive)
CO[C@H]1O[C@H](CO)[C@@H](OC(=O)c2ccc(Br)cc2)[C@@H]2OC(=O)[C@@H](Cc3ccc4ccccc4c3)C/C=C/C[C@H](Cc3ccc4ccccc4c3)C(=O)O[C@@H]12,0.689 (inactive),-0.113,2.52 (inactive),-0.503 (inactive),-1.15 (inactive),-2.1 (inactive),1.74,1.76 (inactive),0.00292 (inactive),-1.77,1.12,1.26,0.564,-0.0385,-0.21,-0.122,0.497 (inactive),-0.299,-0.179,-1.41 (inactive)
CC(C)C(CO)N1C(=O)[C@]2(C)C3C(=O)OCCC/C=C\[C@H]3OC23C=CCN(c2ccc(Cl)cc2)C(=O)[C@@H]13 (stereo not given in full),-0.785 (inactive),-0.0929,1.12 (inactive),0.31 (inactive),0.787 (inactive),0.673 (inactive),-0.197,1.47 (inactive),1.04 (inactive),1.69,-0.0554,-0.199,1.08,0.547,0.163,-0.484,-0.52 (inactive),-0.634,-0.0291,-0.503 (inactive)
O=C(CS)NCCCCCCNC(=O)[C@H]1C[C@H]2C(=O)N[C@@H](Cc3ccccc3)C(=O)N2[C@H]1c1cccc(OCCO)c1,-0.405 (inactive),0.269,6 (inactive),0.988 (inactive),-0.228 (inactive),0.351 (inactive),0.882,1.76 (inactive),0.441 (inactive),-0.135,0.0757,-0.154,0.77,0.306,0.895,-0.394,0.0403 (inactive),-0.309,-1.12,0.311 (inactive)
COCCOC(=O)N1C(=O)[C@@]2(c3cc(C#CC4=CCCCC4)ccc31)[C@H](C(=O)N1CCN(c3ncccn3)CC1)[C@H]1C(=O)O[C@H](c3ccccc3)[C@H](c3ccccc3)N1[C@@H]2c1ccc(O)cc1,-0.386 (inactive),0.315,1.65 (inactive),1.5 (inactive),0.116 (inactive),0.824 (inactive),1.13,1.11 (inactive),0.482 (inactive),1.2,0.463,0.218,1.15,0.269,-0.802,-1.16,0.207 (inactive),-0.31,-1.3,-0.869 (inactive)
C=CCNC(=O)[C@@H]1[C@H]2C(=O)O[C@H](c3ccccc3)[C@H](c3ccccc3)N2[C@H](c2ccccc2OCCO)[C@@]12C(=O)N(C(=O)OCCOC)c1ccc(C#CC3=CCCCC3)cc12,0.889 (inactive),-0.0075,2.66 (inactive),0.741 (inactive),0.123 (inactive),0.906 (inactive),0.325,1.54 (inactive),1.44 (inactive),1.32,0.428,1.16,-0.555,-2.48,-2.4,-0.149,1.74 (inactive),-1.01,-1.82,-0.996 (inactive)
